# In all, about 310,000 compounds went through this assay and about 14,000 (4.5%) showed an effect of 50% or more. Effects have a minus sign here. For the sample, strong results were picked, then their nearest neighbours and some compounds at random.
# Molecular target: human ether-à-go-go-related gene (hERG) potassium channel (human, UniProt Q12809)
# Experiment: primary screen, population patch clamp on CHO cells stably expressing hERG; higher = less effect of the substance
# 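Note: peak tail current of the secondary pulse compared with the same well before compound.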
# Sequence of human ether-à-go-go-related gene (hERG) potassium channel (Q12809 whole entry, looked up): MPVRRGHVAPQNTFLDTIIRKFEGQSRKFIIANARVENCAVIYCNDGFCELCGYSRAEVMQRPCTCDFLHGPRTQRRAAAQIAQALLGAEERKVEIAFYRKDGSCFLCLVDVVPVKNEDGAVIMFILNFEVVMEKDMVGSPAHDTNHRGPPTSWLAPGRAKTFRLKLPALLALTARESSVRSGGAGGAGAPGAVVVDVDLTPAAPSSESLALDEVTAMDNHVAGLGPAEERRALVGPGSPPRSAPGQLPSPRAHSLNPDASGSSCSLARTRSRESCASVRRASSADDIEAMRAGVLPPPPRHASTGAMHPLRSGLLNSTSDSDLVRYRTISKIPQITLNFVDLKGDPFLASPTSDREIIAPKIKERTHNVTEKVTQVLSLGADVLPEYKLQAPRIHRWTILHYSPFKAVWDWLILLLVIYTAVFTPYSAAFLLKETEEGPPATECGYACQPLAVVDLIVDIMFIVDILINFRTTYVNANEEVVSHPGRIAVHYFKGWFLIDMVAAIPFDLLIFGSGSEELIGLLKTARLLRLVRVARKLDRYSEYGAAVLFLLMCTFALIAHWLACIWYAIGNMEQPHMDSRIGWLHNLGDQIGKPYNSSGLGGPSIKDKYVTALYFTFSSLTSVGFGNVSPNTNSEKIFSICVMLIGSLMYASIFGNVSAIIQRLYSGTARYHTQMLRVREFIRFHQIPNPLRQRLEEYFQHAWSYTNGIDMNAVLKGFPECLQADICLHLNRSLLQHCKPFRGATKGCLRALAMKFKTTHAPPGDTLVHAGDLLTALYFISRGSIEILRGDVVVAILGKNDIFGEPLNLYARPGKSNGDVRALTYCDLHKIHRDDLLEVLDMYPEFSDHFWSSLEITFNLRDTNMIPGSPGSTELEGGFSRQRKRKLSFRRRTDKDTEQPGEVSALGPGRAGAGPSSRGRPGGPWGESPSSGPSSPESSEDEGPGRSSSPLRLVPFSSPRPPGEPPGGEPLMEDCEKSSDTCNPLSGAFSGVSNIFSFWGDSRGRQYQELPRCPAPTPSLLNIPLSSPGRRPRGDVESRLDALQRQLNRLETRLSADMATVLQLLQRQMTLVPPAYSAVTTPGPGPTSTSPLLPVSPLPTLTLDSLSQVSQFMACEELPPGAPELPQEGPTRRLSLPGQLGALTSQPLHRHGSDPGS
row,Compound,"hERG current change (%, negative = inhibition) at 10uM [%]"
1,Cc1ccc(S(=O)(=O)N(CCCO)Cc2cc3c(C)ccc(C)c3[nH]c2=O)cc1,-45.9
2,O=C(Nc1ccc(-c2nnc3n2CCCCC3)cc1)c1cc2ccccc2o1,-71.8
3,O=C(CCn1nc(-c2ccc(Cl)cc2)ccc1=O)N1CCOCC1,-36.9
4,O=C(OCc1ccccc1F)c1cc([N+](=O)[O-])ccc1N1CCOCC1,-47.9
5,CCOC(=O)/C(C#N)=C\c1ccc(N2CCN(C)CC2)cc1,-38.2
6,COc1ccc(NC(=O)c2cc3c(=O)n4ccccc4nc3n2C)c(OC)c1,2.99
7,Cc1ccc(CN2CCN(Cc3cn[nH]c3C3CCCCC3)CC2CCO)cc1 (centres unmarked),-62.9
8,CCOc1ccc(Nc2nc(N)nc(CSC(=S)N3CCN(c4ccccc4)CC3)n2)cc1,17.2
9,CC(C)N1CCc2c(sc(NC(=O)CCS(=O)(=O)c3ccccc3)c2C(N)=O)C1.Cl,-26
10,Cc1cc(N2CCN(C)CC2)nc2ccc(NC(=S)NCc3cccs3)cc12,-56.3
11,CCC(=Nc1ccccc1N)c1c(O)[nH]c(=O)[nH]c1=O,18.5
12,Cc1cc(NC(=O)c2ccc(Br)c(S(=O)(=O)N3CCCC3)c2)no1,0.115
13,NNc1n[nH]c(=S)n1N,15.2
14,COc1ccc(CNc2ccc3c(c2)ncn3-c2ccccc2OC)cc1,-23
15,Cc1ccccc1CNC(=O)Nc1cccs1,3.67
16,COCCNC(=O)c1cccc(OC2CCN(Cc3cccc(SC)c3)CC2)c1,-35.2
17,Cc1cc(=O)oc2ccc(OC(=O)c3cccc(S(=O)(=O)N4CCOCC4)c3)cc12,-70.5
18,Brc1ccc(C=Nc2ccc(Nc3ccccc3)cc2)s1,9.59
19,Cc1ccc(OCC(=O)c2ccc(Cl)s2)c([N+](=O)[O-])n1,2.66
20,Cc1ccccc1NCCC(=O)Nc1ccc(F)cc1,-21.4
21,O=C(CN1CCOCC1)Nc1ccc(OCc2ccccc2)cc1,-21.3
22,Cc1csc(SCC(=O)Nc2cccc(S(=O)(=O)N3CCOCC3)c2)n1,-6.13
23,Cc1cccc(S(=O)(=O)NCCC(=O)OC(C)C(=O)NC(=O)NC2CCCCC2)c1 (centres unmarked),-20.8

row,Compound,"hERG current change (%, negative = inhibition) at 10uM [%]"
1,COc1ccccc1NC(=O)Nc1nc(CC(=O)Nc2ccc(F)cc2)cs1,-1.25
2,CCn1c(COc2cc(C)ccc2C(C)C)nnc1SCC(=O)Nc1nccs1,5.52
3,Cn1c(=O)c2c(nc(SCCN3CCOCC3)n2Cc2ccc(F)cc2)n(C)c1=O,-56
4,CCCCC(CCC(=O)Nc1ccccc1C(=O)OCC)C(=O)O (centres unmarked),-3.09
5,CN(C)C(=O)N1CCCC(C(=O)NCc2cccs2)C1 (centres unmarked),1.62
6,Cc1ccc(C(C(=O)NC2CCCCC2)N(C(=O)c2csnn2)C2CC2)cc1 (centres unmarked),-9.75
7,OCCC1CN(Cc2cccn2-c2ccccn2)CCN1C1CCCCC1 (centres unmarked),-57.1
8,O=C(N/C(=C\c1ccc2c(c1)OCO2)C(=O)N1CCOCC1)c1cccs1,-42.8
9,COc1ccccc1N1CCN(C(=O)c2ccc(-c3nc4ccccc4s3)o2)CC1,-3.16
10,C/C(=N\Nc1ccc(C)c(Cl)c1)c1ccncc1,24.8
11,CN(CCC1CCOCC1)Cc1cn[nH]c1-c1ccc(-c2ccccc2)cc1,-62.6
12,COc1cc(CN2CCN(Cc3ccc(C(F)(F)F)cc3)CC2)cc(OC)c1OC.O=C(O)C(=O)O,-54.1
13,COc1ccc2c(c1OC)C(=O)N(c1ncn[nH]1)C2,13.5
14,CCCNC(=O)NC(C)C12CC3CC(CC(C3)C1)C2 (centres unmarked),-12.6
15,COCCN(Cc1cc2cc3c(cc2nc1Cl)OCO3)C(=O)Nc1ccc(OC)cc1,14.7
16,COc1ccc(F)cc1C(=O)C1CCCN(Cc2ccc(Oc3ncccn3)cc2)C1 (centres unmarked),-64.2
17,Cc1ccc(-n2nc(C)c3c(C)c(CCC(=O)NCCCOC(C)C)c(C)nc32)cc1,-53.1
18,N#C/C(=C\c1c(N2CCC(C(N)=O)CC2)nc2ccccn2c1=O)S(=O)(=O)c1ccc(Cl)cc1,-70.9
19,O=C(CN1C(=O)NC(c2ccccc2)(c2ccccc2)C1=O)N1CCN(c2ccc(F)cc2)CC1,-68.4
20,O=[N+]([O-])c1ccccc1/C=C/C=N/Nc1ccc(S(=O)(=O)Nc2ccc(Cl)cc2)cc1[N+](=O)[O-],20.8
21,COc1cccc(/C=N/NC(=O)c2[nH]c(C)c(C(=O)N/N=C/c3cccc(OC)c3O)c2C)c1O,11.7
22,COc1cc(CN2CCN(C(=O)c3ccccc3F)CC2)cc(OC)c1OC.O=C(O)C(=O)O,6.56
23,COC(C(=O)N/N=C(\C)CC(=O)Nc1ccc(N(C)C)cc1)c1ccccc1 (centres unmarked),15.3

row,Compound,"hERG current change (%, negative = inhibition) at 10uM [%]"
1,CCOC(=O)c1c(C)[nH]c(C2=NNC(=NC3CC3)SC2)c1C,-30.1
2,Cn1cc(C(=O)N2CCCCC2)c2ccccc21,4.66
3,O=C(c1cc(C2CC2)nn1-c1ccccc1)N1CCN(Cc2c(F)cccc2Cl)CC1,-36.6
4,CN1CCN(C(CNS(=O)(=O)c2ccc([N+](=O)[O-])cc2)c2ccc(F)cc2)CC1 (centres unmarked),-67.6
5,CCN1CCc2c(sc(NC(=O)c3ccc4ccccc4c3)c2C(N)=O)C1.Cl,7.59
6,CCCCCCCCCCOC(=O)Cn1c(COc2ccc(OC)cc2)[n+](C)c2ccccc21.[Cl-],-83.3
7,CCCCOCCCn1c(N)c(C(=O)OC(C)COC)c2nc3ccccc3nc21 (centres unmarked),-9.66
8,CC(=O)N1CCN(C(=O)c2ccc(OC3CCN(CCc4ccccc4)CC3)cc2)CC1,15.6
9,COc1cc2c3c(c1OC)C1(C=CC(=NO)C=C1)CC3N(C(C)=O)CC2 (centres unmarked),13.8
10,C=C1C(C(=O)N2CCOCC2)C1C(=O)N1CCOCC1 (centres unmarked),5.16
11,CCc1ccc(OCC(=O)OCC(=O)c2c(N)n(C)c(=O)n(C)c2=O)cc1,10.2
12,COc1ccc(NC(=O)c2nc(C)n(-c3ccc([N+](=O)[O-])cc3)n2)cc1,-44.9
13,CN1CCN(c2ccc(NC(=O)c3ccc4ccccc4c3)cc2)CC1,-66.1
14,CCCCCCn1cc(C(=O)O)c(=O)c2cc(F)c(N3CCCCC3)cc21,5.7
15,CCc1cc(C(=O)c2ccc(OC)cc2)c(NC(=O)CN2CCN(C)CC2)s1,-71.3
16,CCN1C(=O)C(CC(=O)Nc2ccc(F)cc2)N(Cc2cccs2)C1=S (centres unmarked),-48.9
17,O=C1NC(=O)C2(Cc3ccccc3N3CCCC32)C(=O)N1c1cccc(Cl)c1 (centres unmarked),-18.1
18,O=C(c1ccccc1)c1ccc(NCCCn2ccnc2)c([N+](=O)[O-])c1,-81.3
19,CCCCn1c(N)c(N(CCC(C)C)C(=O)c2cc(Cl)nc3ccccc23)c(=O)[nH]c1=O,15.2
20,COc1ccc([C@H]2CC(=O)C=C(c3ccc(OC)nc3)C2)cc1,14.2
21,CCOC(=O)/C(C#N)=N/Nc1ccc(S(=O)(=O)N2CCc3ccccc32)cc1,2.18
22,CCc1ccc(NC(=O)CSc2nc3ccccc3c(=O)n2CCCC(=O)NCCCN2CCOCC2)cc1,-66.6
23,Cc1cccc(Cn2c(SCCN3CCOCC3)nc3c2c(=O)n(C)c(=O)n3C)c1,-26.2

row,Compound,"hERG current change (%, negative = inhibition) at 10uM [%]"
1,O=C(Nc1nc2ccccc2[nH]1)c1ccc(OC(F)F)cc1,-11
2,CC(=O)NC1CC2CCCC(C1)N2Cc1ccc(C)cc1 (centres unmarked),-30.5
3,COc1ccccc1CN1CC(C(=O)NCCN(C)CCc2ccccc2)CCC1=O (centres unmarked),-65.7
4,CCN1C(c2ccc(F)cc2)=CS/C1=C(\C#N)c1nnc2n1-c1ccccc1SC2,-58.9
5,[Cl-].[NH3+]CCCn1c(C(=O)c2ccc(Cl)cc2)c2ccc(C(F)(F)F)cc2[n+]1[O-],-79.2
6,COc1ccc(C2CC(c3ccc([N+](=O)[O-])cc3)=NN2C(C)=O)cc1 (centres unmarked),-64.5
7,Cc1ccc(N(CC(=O)Nc2c(C)cccc2C)S(C)(=O)=O)cc1,1.65
8,Cc1ccc(SCC(=O)c2cc(C)c(O)c(C)c2)cc1,-3.19
9,COc1ccc(C(=S)N2CCN(C)CC2)cc1,-22.8
10,COc1ccccc1NC(=O)Nc1ccccc1C#N,15.6
11,CC(=O)c1ccc(OCc2cc(C(=O)NCCc3ccc(Cl)cc3)no2)cc1,-29.7
12,Cc1ccc(-c2nc3ccccc3o2)cc1NC(=O)Cc1cccs1,18.7
13,CCCNC(=O)C(=O)Nc1ccc2c(c1)N(S(=O)(=O)c1cccs1)CCC2,-33.6
14,CCN(CC)CCCN(Cc1cc2cc3c(cc2[nH]c1=O)OCO3)C(=S)Nc1ccccc1,-45.9
15,O=C(C1CCN(Cc2cn[nH]c2-c2ccc(F)cc2F)CC1)N1CCOCC1,8.72
16,Cc1c(NC(=S)Nc2ccccc2C(F)(F)F)cccc1[N+](=O)[O-],8.27
17,CCn1ccnc1CN(C)Cc1nc(CCC(C)C)no1,4.23
18,O=C(NCCc1csc(-c2cccc(F)c2)n1)c1ccco1,-4.61
19,Cc1cc(/C=C2\SC(=S)NC2=O)c(C)n1-c1ccccc1,14.6
20,O=C(O)CN1CCN(c2ncc(C(F)(F)F)cc2Cl)CC1,11.6

# — PMC4336329 (PLoS ONE, 2015)
